Only some compounds are listed: those with a hit (about 4.2% of all), similar ones and a draw of the others.
DAX1 StAR inh = blocks DAX1 repression of SF-1 activated StAR promoter; HEK293T StAR-luciferase reporter, SF-1/DAX-1 repression relief; AID 652010; 370,000 tested, 1.1% active; inhibition, % at 6.8 µM;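 active means inhibition above the mean over all tested compounds plus 3 SD, cut at about 3.6% in these data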;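 further: 0% = DAX-1 cells with DMSO and 100% = cells lacking DAX-1 with DMSO; higher inhibition means more luminescence from relief of DAX-1 repression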
ssDAF-12 act = activates DAF-12 receptor from parasite S. stercoralis | activation, % at 6.8 µM | HEK293 ssDAF-12/GRIP1 lit1-tk-luc reporter, luminescence; % of 3 µM dafachronic acid response | 370,000 tested, 1% active | AID 652126;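 active means activation above the mean over all tested compounds plus 3 SD, cut at about 0.9% in these data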;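 further: 0% = DMSO-only wells and 100% = 3 µM delta7-dafachronic acid wells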
hgDAF-12 ag = agonists of H. glycines DAF-12 nuclear receptor. HEK293 GAL4-hgDAF12 UAS-luciferase reporter, agonist luminescence; normalized to butyrate control. 370,000 tested, 1.8% active. activation, % at 6.8 µM. AID 687014;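 active means activation above a cutoff set at the mean of all screened compounds plus 3 SD, cut at about 10% in these data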;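 further: 0% = DMSO wells and 100% = sodium butyrate wells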
SMARCA2 act = activators of SMARCA2 function. MG213 cells, MMTV-luciferase reporter, dexamethasone, overnight. activation, % at 9.1 µM. 370,000 tested, 1% active. AID 652017; in the data active means activation above about 7.8%;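 further: 0% = vehicle wells and 100% = reference activator wells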
hcDAF-12 act = activates DAF-12 receptor from parasite H. contortus. HEK293 hcDAF-12 lit1-tk-luc reporter, luminescence; 0% DMSO, 100% Δ7-dafachronic acid. activation, % at 6.8 µM. 370,000 tested, 1.4% active. AID 652067;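 active means activation above the mean of all tested compounds plus 3 SD, cut at about 5.5% in these data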;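 further: 100% = response to 3 µM Δ7-dafachronic acid high control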
LXR ag = counter-screen for hcDAF-12 agonists: agonists of human LXR-beta. HEK293 Gal4-LXR tk-luc reporter, luminescence, 24 h; normalized: DMSO 0%, positive control 100%. shares compounds with hcDAF-12 act. 3,400 tested, under 10 active. activation, % at 6.8 µM;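 active means mean percent activation of the reporter above a cutoff set as the average over tested compounds plus their standard deviation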
Target sequence (P55055 whole entry, looked up, the tested form may be a part): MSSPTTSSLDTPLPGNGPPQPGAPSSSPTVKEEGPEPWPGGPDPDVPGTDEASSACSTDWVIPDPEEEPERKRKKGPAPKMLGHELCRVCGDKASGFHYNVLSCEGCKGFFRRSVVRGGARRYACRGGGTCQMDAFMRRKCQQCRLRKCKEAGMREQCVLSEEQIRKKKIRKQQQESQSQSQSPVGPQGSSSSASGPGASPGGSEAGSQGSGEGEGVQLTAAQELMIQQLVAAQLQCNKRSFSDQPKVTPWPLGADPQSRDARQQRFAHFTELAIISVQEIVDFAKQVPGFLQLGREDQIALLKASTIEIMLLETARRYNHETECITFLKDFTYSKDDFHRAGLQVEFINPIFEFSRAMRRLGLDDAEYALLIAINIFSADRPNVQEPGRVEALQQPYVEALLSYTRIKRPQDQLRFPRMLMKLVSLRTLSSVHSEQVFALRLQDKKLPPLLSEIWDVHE
hcDAF12 ag = hcDAF-12 agonism, confirmation assay | shares compounds with hcDAF-12 act | HEK293 hcDAF-12 lit1-tk-luc reporter, luminescence; % of Δ7-dafachronic acid response | activation, % at 6.8 µM | 3,400 tested, 61% active | AID 743032;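 active means mean activation across triplicate tests above the threshold derived from the earlier primary screen, cut at about 5.5% in these data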;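 further: 0% = DMSO only wells and 100% = 3 µM Δ7-dafachronic acid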
* = called active by the depositor; . = no result shown.

SMILES	DAX1 StAR inh	ssDAF-12 act	hgDAF-12 ag	SMARCA2 act	hcDAF-12 act	LXR ag	hcDAF12 ag
CC(=O)c1cccc(NC(=O)Nc2ccc3c(c2)CCC3)c1	1	0	4	1	-1	.	.
O=c1oc2ccccc2c(Nc2cc3ccccc3cc2O)c1[N+](=O)[O-]	-1	1.0*	17*	0	8.3*	1	14*
COc1ccc(C(O)c2nc(-c3cccs3)cs2)cc1 (stereo unspecified)	0	-1	-1	-1	1	.	.
O=C(NC1CC1)c1cc2ccccc2o1	1	0	4	2	-2	.	.
Cc1c(/C=N\NC(=O)c2c[nH]c3ccccc23)cnn1C	1	1.7*	1	1	9.4*	0	2
CS(=O)(=O)N[C@@H]1C[C@@H]2O[C@@H](CO)CC[C@@H]2O[C@@H]1CCc1ccc(/C=C/c2ccccc2)cc1	0	-1	1	-1	1	.	.
Cc1cccc(-c2cnc3cccnn23)c1	2	-1	7	1	-2	.	.
O=C(CNS(=O)(=O)c1ccc(F)cc1)N1CCN(c2ccccn2)CC1	-2	-1	0	-6	1	.	.
CC(CCN1CCC(C(O)(c2ccccc2)c2ccccc2)CC1)Oc1cccc(F)c1 (stereo unspecified)	0	0	1	-6	11*	0	2
Oc1csc(Cc2nc(-c3ccc(Br)cc3)cs2)n1	2	0	12*	4	8.8*	0	7.6*
O=C(O)c1ccccc1OCc1nc2ccccc2s1	2	1.2*	10	3	9.2*	1	7.2*
COc1cccc(NC(=O)c2cc3ccccc3cc2OC)c1	1	0	10	4	8.4*	1	9.3*
N/C(=N\OC(=O)c1cccc2ccccc12)c1ccncc1	0	2.3*	4	3	7.5*	0	4
Cc1cccnc1NC(=O)COc1ccc2oc3c(c2c1)CCCC3	0	-1	-1	1	0	.	.
Cc1ccc2c(c1)C(CS(=O)(=O)NCCc1ccccc1)NC2 (stereo unspecified)	-1	-1	0	-3	-2	.	.
CCCS(=O)(=O)N1CCN(Cc2c[nH]c3ccccc23)CC1	0	1.4*	2	2	7.2*	0	5
CCCn1c(NC(=O)c2ccc(C)cc2)nc2ccccc21	0	-1	4	-3	-1	.	.
CN(C)S(=O)(=O)c1ccc(C(=O)Oc2ccccc2)cc1	-1	-1	2	2	12*	0	1
O=C(NC(=S)NNC(=O)c1cccs1)c1ccccc1	1	0	4	0	4	.	.
Cc1ccc(C(=O)NC2CCCCN(C)C2=O)cc1 (stereo unspecified)	1	-1	2	0	0	.	.
O=C(NCc1c(F)cccc1F)C1CCC(CNS(=O)(=O)c2cccc3cccnc23)CC1 (stereo unspecified)	-1	-1	-3	4	-2	.	.
O=C1CCC2(CC1)NC(=O)N(c1ccccc1)N2	0	1.1*	8	-3	6.5*	0	0
NC(=O)c1c(NC(=O)c2ccccc2)sc2c1CCC2	1	2.1*	15*	3	16*	2	19*
O=C(CSc1c[nH]c2ccccc12)NCC1CCCO1 (stereo unspecified)	-1	1.5*	0	-1	9.6*	0	4
Cc1cc(NCCOCCO)n2ncc(-c3ccc(Cl)cc3)c2n1	3.7*	1.0*	10	-2	6.7*	1	6.8*
SMILES	DAX1 StAR inh	ssDAF-12 act	hgDAF-12 ag	SMARCA2 act	hcDAF-12 act	LXR ag	hcDAF12 ag
COc1ccc(/C=N/NC(=O)c2cccc(NC(C)=O)c2)c(OC)c1	-1	-1	4	2	0	.	.
CCOC(=O)c1[nH]c(C)c(C(=O)Nc2ccccc2F)c1C	-1	-1	10	3	1	.	.
NC(=O)c1ccccc1NC(=S)NC(=O)c1ccc(Br)o1	1	0	7	5	9.2*	0	5
O=C(O)c1ccc(Cn2cnc3c(=O)[nH]cnc32)cc1	1	1.2*	1	-2	10*	0	-1
COc1ccc(NC(=O)C2(C)Cc3c(-c4ccc(C(N)=O)cc4)ccnc3O2)cn1 (stereo unspecified)	0	-1	0	-2	-1	.	.
COc1cc(NC(=O)C2CCCN(S(=O)(=O)c3ccc(C)cc3)C2)cc(OC)c1 (stereo unspecified)	0	-2	-4	-1	1	.	.
O=C(Nc1cc2c(ccc3ccccc32)oc1=O)C1CCCCC1	0	0	-1	0	7.3*	0	1
Cc1ccccc1C(=O)Nc1ccc2c(c1)OCO2	3	0	13*	7	6.8*	2	5
COc1ccc(S(=O)(=O)Nc2c(C(=O)O)[nH]c3ccccc23)cc1OC	0	2.0*	6	-3	7.9*	0	5
O=C(/C=C/Nc1cccc(F)c1)c1ccco1	3	1.4*	12*	5	8.8*	1	8.1*
O=C(CCc1nc(-c2ccccc2F)no1)NCCc1cccc(F)c1	-1	-1	3	-7	-1	.	.
Cc1cc(C)n2cc(-c3ccc(Cl)cc3)c(C(=O)O)c2n1	3	1.4*	8	4	10*	1	9.3*
Cc1cccc(NC(=S)Nc2cccc3ccccc23)c1	-1	1.4*	5	1	7.2*	0	11*
O=C(Nc1ccc(Cl)cc1Cl)c1ccc(Br)o1	1	0	8	4	8.2*	1	6.4*
COc1ccc2nc(NC(=O)c3cccs3)sc2c1	1	0	12*	0	6.7*	2	7.2*
CC(=O)N[C@@H](Cc1ccc(O)cc1)CN1C(N)=NC[C@@H]1CC(C)C	1	0	1	2	6.8*	0	0
COCCN(CCOC)C(=O)[C@H](CCc1ccccc1)NC(=O)[C@H]1O[C@@H](n2cnc3c(N)ncnc32)[C@H](O)[C@@H]1O	-1	0	0	2	-1	.	.
CCCCOc1ccc(C(=O)n2ccc3ccc(-c4ccc5ccn(Cc6cccc(C(=O)OC)c6)c5c4)cc32)cc1	-1	-1	-2	-1	2	.	.
CC(C)NC(=O)N[C@@H]1C[C@@H]2O[C@H](CO)CC[C@@H]2O[C@@H]1CCc1ccc(-c2ccccc2F)cc1	-1	-1	0	-1	-1	.	.
O=C(NP(=O)(N1CCOCC1)N1CCOCC1)C1=C(N2CCOCC2)/C(=C\c2ccccc2)CC1	0	-1	-2	-4	2	.	.
COc1ccc(NC(=O)c2ccc(NC(=O)c3cccs3)cc2)cc1	1	-1	0	-1	-2	.	.
O=C(/C=C/Nc1ccc(F)c(Cl)c1)c1ccco1	1	1.7*	9	8	8.8*	1	12*
